Sampled rows, rich in hits. Any-hit rate of the full collection: about 6.8%.
Fluor 339 460: intrinsic fluorescence of library compounds, ex339/em460 – biochemical, MLSMR library, data from DPM-DC assay, artefact control, profiling panel; compound autofluorescence, ex339/em460 nm, NADH buffer; active compounds read high; 1 = no-compound wells, NADH background; fluorescence fold increase at 10 µM; actives 5.5% (n = 65,000); AID 709;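 active = at 10 µM, mean starting fluorescence two-fold or more over control wells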;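 note: signal is the first read of a kinetic run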
MK inhibit: S. pneumoniae mevalonate kinase inhibition; purified MK, PK/LDH-coupled NADH absorbance 340 nm; inhibition, % at 10 µM; AID 555; actives 0.48% (n = 65,000);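 active = ranked among the strongest by inhibition in the single 10 µM screen, a fixed top-ranked set picked for dose follow-up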
Abs 340nm: compounds absorbing at 340 nm. compound absorbance at 340 nm, fold over control. fold change at 10 µM. 65,000 tested, under 10 active. AID 708;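 active = at 10 µM dose, initial 340 nm absorbance at least 2 fold that of control wells; inactive = change under 2 fold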;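 note: initial absorbance extrapolated from kinetic A340 decline of NADH oxidation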
Spn DPM-DC inh: blocks S. pneumoniae diphosphomevalonate decarboxylase. purified DPM-DC, PK/LDH coupled NADH fluorescence. AID 556. actives 0.49% (n = 65,000). calls only at 10 µM;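 active = the 320 compounds with the highest percent inhibition in the single-dose primary screen, excluding strongly autofluorescent ones, cut at about 32% in these data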;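 note: kinetic rate of NADH fluorescence loss reporting ADP formed by the decarboxylase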
PMK inhibit: S. pneumoniae PMK inhibition. purified PMK, PK/LDH-coupled NADH absorbance 340 nm. inhibition, % at 10 µM. actives 0.49% (n = 65,000). AID 539;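 active = top-ranked compounds by inhibition in the single 10 µM screen, taking a fixed number of the strongest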
NADH enzymes: inhibition of NAD/NADH coupling enzymes, library profiling; coupled PK/LDH NADH assays, four targets; IC50, µM (titrated, usually from 10 µM); actives 0.02% (n = 65,000);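 active = single-dose screening hits from any of four coupled enzyme assays that gave an IC50 when retested across doses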;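 note: the DPM-DC format reads NADH fluorescence rather than 340 nm absorbance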
Large screens that a line does not name were inactive.

CC1CN(c2cc3nccnc3cc2F)CC(C)O1 (stereo not given)	none
Cc1c(C(=O)Nc2ccc(F)cc2)oc2ccc(S(=O)(=O)N3CCCC3)cc12	none
Nc1nc2nccc(-c3ccc(Cl)cc3)n2n1	Fluor 339 460 3.8 (not shown: Spn DPM-DC inh)
COCc1cc(C)nc(N2CCN(c3ccccc3)CC2)c1C#N	none
CCC(=O)N(Cc1ccc(S(N)(=O)=O)cc1)C1CC(=O)N(c2ccc(OC)cc2)C1=O (stereo not given)	none
COc1ccc(-c2cc(-c3ccccc3)nc(N3CCCC3)n2)cc1OC	Fluor 339 460 2.2 (not shown: Spn DPM-DC inh)
Fc1cccc2sc(N3CCOCC3)nc12	none
CC(=O)N1CCC(C(=O)Nc2ccccc2)(N(Cc2ccccc2)C(=O)c2cccnc2)CC1	none
COC(=O)c1[nH]c2ccc(Cl)cc2c1NC(=O)CCN1CCOCC1	Fluor 339 460 2.1, Spn DPM-DC inh active
CC(CCc1ccccc1)NCC(O)c1ccc(O)c(C(N)=O)c1 (stereo not given)	Fluor 339 460 2.5 (not shown: Spn DPM-DC inh)
CCOC(=O)c1sc2nc3c(cc2c1N)COC(C)(C)C3	none
COC(=O)CSc1ccc2c(N)c(C(=O)OC)sc2c1	Fluor 339 460 2.5
COC(=O)c1[nH]c2cccc(OC)c2c1NC(=O)CCN1CCN(c2ccccc2F)CC1	Fluor 339 460 3.1
COC(=O)Nc1nnc(-c2ccncc2)s1	Fluor 339 460 3.7 (not shown: Spn DPM-DC inh)
CN(C(=O)c1cccs1)c1ccccc1C(=O)O	Fluor 339 460 2.2 (not shown: Spn DPM-DC inh)
COc1ccc(-c2csc(N3CCN(C(=O)c4ccco4)CC3)n2)cc1	none
Fc1ccc2c(Cl)c(-c3nnc(-c4cccs4)o3)sc2c1	Fluor 339 460 3.6 (not shown: Spn DPM-DC inh)
COc1cc2c(=O)n(CC3CCCO3)c(=O)n(CC(=O)Nc3cccc(Cl)c3)c2cc1OC (stereo not given)	none
COCCCn1cnc2oc3nc4ccccc4nc3c2c1=O	Fluor 339 460 3.2
Cc1cc(=O)oc2cc(OCCSCCN3CCOCC3)ccc12	none
CCOC(=O)c1[nH]c2ccccc2c1NC(=O)c1ccc2c(c1)OCO2	none
O=C(CSc1nnc(CNC(=O)c2cccs2)o1)NCCc1ccccc1	none
Cc1cc(=O)oc2c(C)c(OCC(=O)N(C)C)ccc12	Fluor 339 460 3.4 (not shown: Spn DPM-DC inh)
O=C(Cc1cc(=O)oc2cc(O)ccc12)NCC1CCC(C(=O)O)CC1 (stereo not given)	Fluor 339 460 3.9 (not shown: Spn DPM-DC inh)
COc1cc2c(cc1OC)CN(C(=O)CSc1nnc3scc(-c4ccccc4)n13)CC2	Spn DPM-DC inh active
Cc1onc(-c2c(F)cccc2Cl)c1C(=O)Nc1cccc2nsnc12	Fluor 339 460 3
CCOC(=O)c1sc(C)c2c1NC1(CCCCC1)NC2=O	Fluor 339 460 3.86 (not shown: Spn DPM-DC inh)
CCOc1ccc(CC(=O)N2CCN(c3ccc(N4CCOCC4)nn3)CC2)cc1OCC	Fluor 339 460 2.1 (not shown: Spn DPM-DC inh)
CCc1c(C)c2cc(Cl)c(O)c(CN3CCCCC3)c2oc1=O	Fluor 339 460 2.3 (not shown: Spn DPM-DC inh)
CC(=O)Nn1c(-c2ccccc2)cc2ccccc21	none
COc1ccccc1N1CCN(CCc2n[nH]c(=S)n2-c2ccccc2)CC1	MK inhibit 46
CN1CCN(c2nc(-c3cccs3)cc(C(F)(F)F)n2)CC1	none
O=c1[nH]cnc2nc(-c3ccccc3)c(-c3ccccc3)nc12	Fluor 339 460 5.1 (not shown: Spn DPM-DC inh)
Clc1c(-c2nnc3n2CCCCC3)sc2ccccc12	none
Cc1ccc(-c2cc(C(=O)Nc3cc(C)on3)c3ccccc3n2)c(C)c1	none
CCOC(=O)c1c(C)[nH]c(C(=O)COC(=O)c2ccccc2NC(=O)c2ccco2)c1C	Fluor 339 460 3.37, Spn DPM-DC inh active
CCOC(=O)c1ccccc1NC1c2ccccc2C(=O)N1c1ccc(C)cn1 (stereo not given)	none
CCOc1cc(C(=O)NCCOC)ccc1OC	none
O=C1CSC(c2nn(-c3ccccc3)cc2-c2cc3ccccc3oc2=O)N1Cc1ccco1 (stereo not given)	Fluor 339 460 2.3 (not shown: Spn DPM-DC inh)
CCOC(=O)c1c(NC(=O)c2ccc(-n3cnnn3)cc2)sc2c1CCCC2	Fluor 339 460 3
Cc1nnc(SCCn2c(N(C)Cc3ccccc3)nc3c2c(=O)n(C)c(=O)n3C)s1	none
CCOC(=O)c1cnn(-c2cc(C)c3ccccc3n2)c1N	none
CCc1nnc(NC(=O)CSc2nnc(-c3ccccc3NC(=O)c3ccccc3)o2)s1	Fluor 339 460 2.1
CCOc1ccccc1C(=O)Nc1ccc2nc(N3CCN(c4ncccn4)CC3)cc(C)c2c1	Fluor 339 460 2.2 (not shown: Spn DPM-DC inh)
COc1ccccc1Oc1coc2cc(OC(=O)N3CCOCC3)ccc2c1=O	none
Cc1cc2cc(CN(CCCO)S(=O)(=O)c3cccc4nsnc34)c(=O)[nH]c2cc1C	none
CCOC(=O)N1CCC(N2C(=O)c3ccccc3C2Nc2ccc3c(C)cc(=O)oc3c2)CC1 (stereo not given)	Fluor 339 460 2.5 (not shown: Spn DPM-DC inh)
O=C(O)c1cc2n(n1)C(C(F)(F)F)CC(c1ccco1)N2 (stereo not given)	none
CC(C)(C)n1ncc2c(=O)n(CC(=O)N3CCN(c4ccccc4)CC3)cnc21	none
CCCN1CCN(C(=O)c2cccc3c2C(=O)N(CCOC)C3)CC1	none
N#Cc1c(F)cccc1N1CCOCC1	Fluor 339 460 3.11
COc1ccc(-c2cc(C(=O)NCCN3CCOCC3)c3ccccc3n2)cc1	Fluor 339 460 4.9 (not shown: Spn DPM-DC inh)
CC(Sc1nnc(C2CCCCC2)n1N)C(=O)NCc1ccc2c(c1)OCO2 (stereo not given)	none
O=c1c(=O)n(O)c2ccccc2n1O	none
COc1ncnc2c1oc1nc(C(C)C)c3c(c12)CC(C)(C)OC3	none
Cc1ccc(NC(=O)c2oc3ccc(S(=O)(=O)N4CCOCC4)cc3c2C)cc1C	Fluor 339 460 3.1 (not shown: Spn DPM-DC inh)
CCCc1cc(=O)oc2cc(Oc3ncccn3)ccc12	Fluor 339 460 3.39
CN(CCc1ccccn1)S(=O)(=O)c1ccccc1F	none
Cc1ccc(Cn2ccc(NC(=O)c3cc(-c4cccs4)on3)n2)cc1	none
CC(C)C(=O)Nc1c2c(nc3ccccc13)N(C)CC2	Fluor 339 460 2.2 (not shown: Spn DPM-DC inh)
COc1ccccc1-c1cc(C(F)(F)F)nc(N2CCCC2)n1	none
CC(C)(C)NC(=O)Nc1ccc2nccnc2c1	Fluor 339 460 2.23 (not shown: Spn DPM-DC inh)
Cc1noc(C)c1S(=O)(=O)N(CC(=O)N1CCn2c1nc1ccccc12)c1ccc(C(C)C)cc1	none
Cc1ccc2cc(CN(CC(C)C)C(=O)C3CCCO3)c(=O)[nH]c2c1 (stereo not given)	none
CCN1CCN(c2cc(C)c3cc(NC(=O)c4ccc5c(c4)OCO5)ccc3n2)CC1	none

High-throughput results (PubChem BioAssay)
